Screening data from PubChem BioAssay.
Rab9 promoter act – Rab9 promoter activation; 320,000 compounds, 2.8% hits; Potency, µM (series often up to 9.22 µM), without a hit: at the highest dose activation, negative = inhibition, usual class: activators; AID 485297; Huh7 Rab9 promoter-luciferase reporter, luminescence, 24 h; further: % of control where 0% means no effect; nearly all actives have a fitted effect of over 60% in size
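Cell-based reporter: Huh7 stable for Rab9 promoter-driven luciferase, plated in reduced-serum medium with 10% FBS at 1500 cells/well, compound-treated 24 h at 37 °C, luminescence read after 10 min reagent.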
NPC1 promoter act – NPC1 promoter activation; Potency, µM (series often up to 9.22 µM), for inactives: at the highest dose activation, most hits filed as activators; Huh7 NPC1 promoter luciferase reporter, 24 h; 320,000 compounds, 2.4% hits; AID 485313; further: % of control where 0% means no effect; nearly all actives have a fitted effect of over 60% in size
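In 1536-well qHTS, Huh7 cells harboring an NPC1 promoter–luciferase construct received compound for 24 h; activation was quantified by luminescence following luciferase reagent addition.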
ELG1 repair inh – inhibitors of ELG1-dependent DNA repair in HEK293T cells; HEK293T ELG1-luciferase reporter, luminescence, 16 h; DNA damage induced by 5-fluorouridine; Potency, µM (top dose mostly 46.1 µM), inactives show top-dose activity change, negative = inhibition, most hits filed as inhibitors; 330,000 compounds, 2.3% hits; AID 504467; further: on the % scale 0 is the no-effect control and ±100 the full control effect; nearly all actives have a fitted effect of over 55% in size
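DMSO vehicle served as the neutral condition. Each well held 2,000 cells given 5-fluorouridine plus compound; after 16 hr at 37 °C/5% CO2, ONE-Glo was added and luciferase measured 30 min later.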
ELG1 genotoxic – inducers of genotoxicity in HEK293T ELG1-luciferase cells; HEK293T ELG1-luciferase reporter, luminescence, 16 h; Potency, µM (titrated, usually from 46 µM), without a hit: top-dose activity change, positive = activation, usual class: activators; 330,000 compounds, 1.3% hits; AID 504466; further: % of control where 0% means no effect; nearly all actives have a fitted effect of over 60% in size
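Reporter readout depends on ELG1 protein level, which increases with genetic stress. After 16 hr compound exposure at 37 °C, luciferase activity was quantified using ONE-Glo.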
FLuc modulator – firefly luciferase modulation, counter-screen for miR-21 project; purified FLuc, Km substrates, luminescence inhibition; Potency, µM (titrated, usually from 57.5 µM), for the others: at the highest dose activity change, negative = inhibition, actives largely listed as inhibitors; 360,000 compounds, 6.9% hits;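 further: plate controls were vehicle for no effect and reference inhibitor for full effect; nearly all actives have a fitted effect of over 55% in size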
Target sequence (P08659 whole entry, looked up): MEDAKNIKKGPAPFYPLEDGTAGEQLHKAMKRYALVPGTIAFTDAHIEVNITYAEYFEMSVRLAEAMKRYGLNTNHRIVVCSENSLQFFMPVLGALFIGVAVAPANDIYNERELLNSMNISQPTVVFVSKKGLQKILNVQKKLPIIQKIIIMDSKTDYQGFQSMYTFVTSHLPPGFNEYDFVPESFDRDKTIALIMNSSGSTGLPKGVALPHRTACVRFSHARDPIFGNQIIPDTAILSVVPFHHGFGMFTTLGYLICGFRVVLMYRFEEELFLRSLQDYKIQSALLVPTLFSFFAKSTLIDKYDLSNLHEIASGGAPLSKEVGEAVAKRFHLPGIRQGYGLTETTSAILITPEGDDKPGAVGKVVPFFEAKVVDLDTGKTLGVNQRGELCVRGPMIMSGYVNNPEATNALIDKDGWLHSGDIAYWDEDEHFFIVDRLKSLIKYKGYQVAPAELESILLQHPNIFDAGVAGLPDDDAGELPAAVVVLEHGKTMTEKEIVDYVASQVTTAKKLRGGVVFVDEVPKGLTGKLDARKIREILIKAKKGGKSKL
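Biochemical qHTS of compounds, final roughly 60 µM downward over six points, against 10 nM purified firefly luciferase using Km concentrations of substrates (10 uM D-luciferin, 10 uM ATP) in Tris acetate pH 7.5 buffer; luminescence output.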
SMN2 splice up – enhancers of SMN2 splice variant expression; Potency, µM (top dose mostly 46.1 µM), without a hit: at the top dose activity change, positive = activation, actives largely listed as activators; HEK293 SMN2-luciferase splicing reporter, luminescence, 30-36 h; 210,000 compounds, 2.8% hits; AID 1458; further: % of control where 0% means no effect; nearly all actives have a fitted effect of over 55% in size
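qHTS luciferase splicing reporter: luminescence rises when SMN2 exon 7 is included in transfected HEK293 cells. Compound exposure lasted 30-36 h at 37C, with 4.5 mM final sodium butyrate as control, followed by a ONE-Glo read.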
Starred values were filed as active, the others as inactive; u = inconclusive; x = not tested or not shown; [ ] = another dose, or the depositor's remark. Compounds with a hit are over-represented: about 9.3% of the library has one in this group of screens. The call rests on the fitted dose curve; in most records, active means well fitted curve in the direction sought with a large enough effect; inconclusive means small, poorly fitted or top-dose-only effect, or another doubt; inactive means no such curve, though single readings can be large; an effect the other way counts as inactive or inconclusive. Potency means the concentration at half of the fitted maximal effect.

SMILES	Rab9 promoter act	NPC1 promoter act	ELG1 repair inh	ELG1 genotoxic	FLuc modulator	SMN2 splice up
Cc1cccc(N2CCN(c3ncnc4c3cnn4-c3ccc(Cl)cc3)CC2C)c1 (stereo unspecified)	x	x	x	x	-2%	x
O=C1CCC(C(=O)N2CCCCO2)CN1CCc1ccccc1 (stereo unspecified)	u	u	u	u	17µM*	x
O=c1c2ccccc2c(C=Nc2ccccc2O)c(O)n1-c1nccs1	-4%	2%	16µM*	-7%	-3%	x
CCOC(=O)N1CCN(C(=O)Cn2nc(C)n3nc(-c4ccc(CC)cc4)cc3c2=O)CC1	6%	6%	1%	14%	4.8µM*	x
O=C(CSc1nc(-c2ccccc2)cs1)NC(=O)NCc1ccco1	-2%	2%	18µM*	-9%	-13%	-23%
CN(Cc1ccc(F)cc1)C(=O)C(Cc1ccccc1)NC(=O)c1ccccc1 (stereo unspecified)	3%	-2%	u	-26%	-1%	x
N/C(=N\OC(=O)c1ccccc1Cl)c1ccncc1	4%	26%	23µM*	-15%	u	x
c1cnc2ccc(C(c3nnnn3C3CCCC3)N3CCN(c4nc5ccccc5s4)CC3)cc2c1 (stereo unspecified)	3%	0%	-28%	-7%	2%	16%
Cc1cc(C)cc(OCC(=O)Nc2cccc(-c3nc4ncccc4o3)c2)c1	5%	2%	12µM*	-16%	u	1%
Cc1ccc(S(=O)(=O)N(C)CC(=O)Nc2cccc(C)n2)cc1	-3%	-3%	-2%	-4%	0%	23%
O=C(Nc1nc2ccc([N+](=O)[O-])cc2s1)c1ccco1	0.79µM*	1.6µM*	u	-10%	2.1µM*	3.5µM*
O=S(=O)(c1cccs1)N1CCCc2cccc(O)c21	3.5µM*	8%	u	5%	19µM*	9%
COc1cccc(N2CCN(c3ccc([N+](=O)[O-])cn3)CC2)c1	-7%	-4%	-13%	-5%	4%	x
O=C(CC1CC2CCC1C2)N1CCN(S(=O)(=O)c2ccccc2C(F)(F)F)CC1 (stereo unspecified)	0%	-3%	11µM*	-6%	3%	x
Cc1ccc(OCC(=O)Nc2ccc(F)cc2)cc1	-5%	-1%	u	u	15µM*	19%
O=[N+]([O-])c1ccc2c(c1)C=C1CCCCC1(N1CCCC1)O2 (stereo unspecified)	15%	-3%	13%	2%	1%	-2%[1.84 µM]
CCOC(=O)C1CCN(C(=O)C2CCN(S(=O)(=O)c3ccc4c(c3)CC(C)N4C(C)=O)CC2)CC1 (stereo unspecified)	-8%	-6%	10µM*	0%[9.26 µM]	-3%	x
COc1ccc(/C=C(\C#N)c2nc3ccccc3n2C)c(OC)c1	x	x	x	x	24µM*	24%
COc1ccc(C(=O)CCC(=O)Nc2ccc(F)cc2F)cc1	x	x	x	x	-10%	x
CC1CCC(NC(=O)CSc2ccc(S(=O)(=O)N(C)C)cn2)CC1 (stereo unspecified)	2%	-2%	12%	-2%	2%	x
C(=N\NC1=Nc2cccc3cccc1c23)/c1ccccc1	4.5µM*	4µM*	u	u	1.7µM*	4µM*
CCOc1ccc(Nc2nc(C)c(NC(=O)c3cccc(F)c3)c(Nc3ccc(OCC)cc3)n2)cc1	x	x	x	x	3%	10%
c1csc(-c2nc3c4ccccc4c4ccccc4c3[nH]2)c1	-7%	-4%	u	-13%	15µM*	-10%
O=C(N/N=C/c1cccc2cccnc12)c1ccccc1O	-9%	-1%	u	21µM*	7.6µM*	x
C=CCc1cc(Cl)ccc1OCCN1CC(C)OC(C)C1 (stereo unspecified)	-1%	-2%	-9%	-7%	2%	-7%
SMILES	Rab9 promoter act	NPC1 promoter act	ELG1 repair inh	ELG1 genotoxic	FLuc modulator	SMN2 splice up
COc1cccc(/C=C2\N=C3CCCCCN3C2=O)c1	2%	0%	u	u	13µM*	0%
COc1cc2c(cc1NC(=O)CSc1nnc(Cc3cccs3)n1C)oc1ccccc12	-3%	9%	u	-2%	u	-29%
C/C(=N\NC(=O)c1c(Br)c(C)nn1C)c1cccc(NC(=O)c2ccccc2F)c1	0%	2%	u	0%	u	9%
Cc1ccc(S(=O)(=O)CCC(=O)OCC(=O)c2ccc(F)cc2)cc1	2%	1%	4%	-8%	3%	x
Cc1ccc(-c2noc(CCC(=O)NC3CCCc4ccccc43)n2)cc1 (stereo unspecified)	-3%	0%	u	7%	0%	2%
Cc1cc(C)c2ccc(=S)[nH]c2n1	-1%	2%	-16%	-4%	7%	4%
Clc1ccc(N2CCN(c3ncnc4c3cnn4-c3ccccc3)CC2)cc1Cl	x	x	x	x	-2%	x
COc1ccc2c(c1)Cc1sc(NC(=O)c3ccco3)nc1-2	1.8µM*	2µM*	u	13%	3.4µM*	11µM*
Cc1nc(-c2coc3cc(C)c(N=O)c(O)c3/c2=N\N)cs1	-4%	-3%	7%	3%	u	3%
COc1ccc(N2C(=O)CCC2=O)c(OC)c1	0%	0%	-1%	8%	-1%	-4%
COc1cc2[nH]c(C(=O)N3CCC(Cc4ccccc4)CC3)cc2c(OC)c1OC	-7%	0%	u	-4%	24µM*	x
CCC(=O)Nc1cnc(NC(=O)c2cccc(F)c2)cc1C	0.71µM*	1.6µM*	u	u	9.5µM*	11µM*
CCOc1ccccc1NC(=O)NNC(=O)c1ccc2ccccc2c1	7%	19%	u	-2%	-4%	x
COc1ccc(NC(=O)CSc2nnc(Cc3cccn3C)n2-c2ccc(C)cc2)cc1OC	-7%	-4%	-19%	-2%	5%	-11%
Cc1ccnc(NC(=O)c2cc3ccccc3oc2=O)c1	1.1µM*	1.6µM*	u	u	0.85µM*	11µM*
COc1ccc(-n2ccc3ccccc32)cc1	-2%[1.84 µM]	-7%	17%	0%	24µM*	x
COC(=O)[C@@H]1CCCN1C(=O)CCc1nnc(CCc2c[nH]c3ccccc23)o1	13%	12%	18%	8%	17µM*	x
O=C(/C(C=Nc1ccc(Br)cc1)=C(/O)c1ccco1)C(F)(F)F	3.2µM*	u	u	u	6µM*	14µM*
Cc1ccccc1N=C1N=C(N)c2ccccc21	0%	0%	-1%	8%	5%	5%
Cc1nc(-c2ccc(F)cc2)c(CC(=O)N(C)CC(=O)Nc2ccc(Br)cc2C)s1	-6%	-7%	-25%	0%	-1%	x
O=C(O)c1ccc(Nc2ccc(F)c(F)c2)c([N+](=O)[O-])c1	10%	4%	13%	-3%	-2%	x
COc1ccc(CNC(=O)Nc2cccc(Cl)c2)cc1	u	2.5µM*	u	u	u	x
CCOc1ccc(-c2cc(CCCC(=O)NCCc3cc(OC)c(OC)c(OC)c3)no2)cc1	x	x	x	x	13µM*	-17%
